ELG1 DNA repair: qHTS screen for small molecules that inhibit ELG1-dependent DNA repair in human embryonic kidney (HEK293T) cells expressing luciferase-tagged ELG1; HEK293T ELG1-luciferase reporter, luminescence, 16 h; DNA damage induced by 5-fluorouridine; 2.3% of 330,000 active; Potency, µM (highest dose often 46.1 µM), inactives show top-dose activity change, negative = inhibition, hits mostly inhibitors; further: on the % scale 0 is the no-effect control and ±100 the full control effect; nearly all actives have a fitted effect of over 55% in size
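HEK293T cells expressing luciferase-tagged ELG1 (2,000/well) received 5-Fluorouridine plus compound or DMSO for 16 hr at 37 °C. Luciferase was read by ONE-Glo luminescence after 30 min at room temperature.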
KB-3-1 tox: qHTS assay for MDR1-selective chemotherapeutics: Primary screen using the parental adenocarcinoma cell KB-3-1; KB-3-1 viability, CellTiter-Glo ATP luminescence, 72 h; Potency, µM (top dose mostly 46.1 µM), usual class: cytotoxic; 1.4% of 400,000 active; AID 1347075, 2019; further: on the % scale 0 is the no-effect control and ±100 the full control effect; nearly all actives have a fitted effect of over 60% in size
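Here the drug-naive KB-3-1 line serves as comparator for MDR sub-line selectivity; cells received compound titrations, 72 h at 37 °C, then CellTiter-Glo readout.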
KB-V1 cytotox: qHTS assay for MDR1-selective chemotherapeutics: Primary screen using the drug-selected MDR subline cells KB-V1; KB-V1 MDR cells viability, CellTiter-Glo, 72 h; Potency, µM (doses to about 46.1 µM), hits mostly cytotoxic; 3.4% of 400,000 active; further: on the % scale 0 is the no-effect control and ±100 the full control effect; nearly all actives have a fitted effect of over 60% in size
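KB-V1 cells (P-gp-expressing MDR subline of KB-3-1) in phenol-red-free DMEM with 10% FBS were exposed to library compounds over a concentration series for 72 h at 37 degrees C. Viability read by CellTiter-Glo luminescence; concentration-effect curves fitted after normalization.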
SW480 rereplic: A quantitative high throughput screen for small molecules that induce DNA re-replication in SW480 colon adenocarcinoma cells; SW480 DNA re-replication, Hoechst DNA content imaging, 48 h; Potency, µM (highest dose often 46.1 µM), inactives show top-dose re-replication activation, hits mostly activators; 1.8% of 340,000 active; AID 624297, 2012; further: % of control where 0% means no effect; nearly all actives have a fitted effect of over 55% in size
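Per well, 250 cells were exposed to pinned compound for 48 hr. Nuclear DNA was visualised with Hoechst (40 min, 37 C) and total object intensity recorded by fluorescence scanning.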
MCF10A rereplic: A quantitative high throughput screen for small molecules that induce DNA re-replication in MCF 10a normal breast cells; AID 624296, 2012; 2.9% of 350,000 active; Potency, µM (highest dose often 46.1 µM), for the others: top-dose activity, positive = re-replication, actives largely listed as activators; MCF 10A DNA re-replication, Hoechst nuclear intensity, 48 h; further: % of control where 0% means no effect; nearly all actives have a fitted effect of over 50% in size
Starred values were filed as active, the others as inactive; i = inactive; ? = inconclusive; nt = no result shown. An excerpt weighted towards active compounds, which were near 8.1% of everything screened. The call rests on the fitted dose curve; in most records, active means well fitted curve in the direction sought with a large enough effect; inconclusive means small, poorly fitted or top-dose-only effect, or another doubt; inactive means no such curve, though single readings can be large; an effect the other way counts as inactive or inconclusive. Potency means the concentration at half of the fitted maximal effect.

SMILES	ELG1 DNA repair	KB-3-1 tox	KB-V1 cytotox	SW480 rereplic	MCF10A rereplic
C=C(C)Cn1c2ccc(NC(=O)NCCc3ccccc3)cc2c(=O)n1C	nt	i	i	nt	nt
COc1cccc(Cn2c(SCC(=O)N3CCN(c4ccc(F)cc4)CC3)nc3ccccc32)c1	nt	i	i	nt	nt
Cc1noc(C)c1COc1ccc(C(=O)N2CCN(S(=O)(=O)c3cccc(F)c3)CC2)cc1	?	i	i	-6%	?
O=C(NC(Nc1nc2ccc([N+](=O)[O-])cc2s1)(C(F)(F)F)C(F)(F)F)c1ccccc1Cl	?	?	i	?	21µM*
CN(CC(=O)Nc1cccc(F)c1)C(=O)c1ccccc1Sc1ccccc1C#N	16µM*	i	i	?	3%
CC(C)OCCCn1c(=N)c(C(N)=S)cc2c(=O)n3ccccc3nc21	-27%	i	?	5.8µM*	9.2µM*
COc1ccc(/C=N/NC(=O)c2cc(-c3ccccc3OC(C)C)nc3ccccc23)cc1CN1CCOCC1	?	i	?	27%	8.2µM*
CCN1CCN(CC(=O)Nc2c(OC)cccc2OC)CC1	10%	i	i	-5%	1%
O=C(CSC1=Nc2ccccc2C2CC=NN12)Nc1ccc(F)c(F)c1F (configuration not stated)	26%	i	i	5%	21µM*
COc1ccc2[nH]c3c(N4CCN(Cc5ccc6c(c5)OCO6)CC4)ncnc3c2c1	26µM*	?	?	?	?
NC(=O)Cn1cc(/C=N\NS(=O)(=O)c2ccc(Cl)cc2)c2ccccc21	-4%	i	i	1%	5%
CCC(=O)N1c2ccc(S(=O)(=O)CCC(=O)N3CCN(c4ccc(F)cc4)CC3)cc2CC1C (configuration not stated)	nt	i	i	nt	nt
O=S(=O)(Nc1ccc2oc(-c3ccccc3)nc2c1)c1ccccc1	?	i	i	?	21µM*
Cc1ccc(NC(=O)c2nc(S(=O)(=O)Cc3ccccc3)ncc2Cl)cc1	?	13µM*	?	20%	?
N#C/C(=C\c1ccccn1)c1ccccn1	?	?	i	15µM*	21µM*
Cc1ccc2ccccc2n1	nt	i	i	nt	nt
O=C(Nc1ccc(N2CCN(C(=O)c3ccccc3)CC2)cc1)c1ccc2c(c1)OCCO2	15µM*	nt	nt	4%	?
COc1ccc(Cn2ccc3nc(C)c(C(=O)NCc4ccc(C)cc4)cc3c2=O)cc1	nt	5.2µM*	i	nt	nt
Cc1c(-c2nc(-c3ccc4c(c3)[nH]c(=O)n4C)no2)cccc1[N+](=O)[O-]	nt	i	i	nt	nt
C#CCOCCOCCOCCNc1nc(N2CCN(C(=O)[C@H](CCCCN)n3cc(C(N)COC(=O)C(F)(F)F)nn3)CC2)nc(N2CCN(C(=O)[C@H](CCCCN)n3cc(C(N)CC(C)C)nn3)CC2)n1 (some centres not stated)	9%	nt	nt	nt	nt
Cn1c2ccccc2c2cc(/C=N/NC(=O)c3cc(O)cc(O)c3)ccc21	1%	i	?	2%	?
Cc1ccc(N=C2NC(=O)CS2)cc1C	-3%	?	9.2µM*	-8%	20%
CCOC(=O)c1c(-c2ccccc2)csc1NC(=O)c1ccc(S(=O)(=O)N2CCOCC2)cc1	?	i	i	?	12µM*
CC(=O)Nc1ccc(C(=O)N2CCOCC2c2cc(C(=O)NCc3ccccc3)no2)cc1 (configuration not stated)	nt	i	i	nt	nt
CCCNC(=O)C1(C)CCCN(C(=O)c2cccnc2Oc2ccccc2)C1 (configuration not stated)	nt	i	i	nt	nt
COCCn1c(=S)[nH]c2cc(C(=O)N(CCO)Cc3ccccc3)ccc2c1=O	-7%	i	?	2%	4%

Source: PubChem (National Center for Advancing Translational Sciences (NCATS))
